# Data taken from PubChem BioAssay (NCI).
# About 83,000 compounds went through this panel and 20% of them were active in at least one assay; those are over-represented in the sample as a whole.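 48-hour exposure, single concentration, 96-well plates; percent growth endpoint where 0 means no net growth. Active: below 10.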 A number with no mark means an inactive call. Activity calls are given as the source filed them.
# Key:
# Assay in all cases: NCI-60 one-dose screen, 48 h (100 = growth as untreated, 0 = no growth, -100 = all killed)
# Settings in all cases: 10 µM unless noted
# [1] = test system: EKVX NSCLC
# [2] = test system: SN12C renal
# [3] = test system: UO-31 renal
# [4] = test system: TK-10 renal
# [5] = test system: ACHN renal
# [6] = test system: CAKI-1 renal
# [7] = test system: CCRF-CEM leukemia
# [8] = test system: MOLT-4 leukemia
# [9] = test system: SR leukemia
# [10] = test system: RPMI-8226 leukemia
# [11] = test system: OVCAR-8 ovarian
# [12] = test system: OVCAR-5 ovarian
# [13] = test system: OVCAR-4 ovarian
# [14] = test system: SK-OV-3 ovarian
# [15] = test system: IGROV1 ovarian
# [16] = test system: HS 578T breast
# [17] = test system: NCI/ADR-RES ovarian
# [18] = test system: SK-MEL-2 melanoma
# [19] = test system: OVCAR-3 ovarian
# [20] = test system: A498 renal
Compound,growth [1],growth [2],growth [3],growth [4],growth [5],growth [6],growth [7],growth [8],growth [9],growth [10],growth [11],growth [12],growth [13],growth [14],growth [15],growth [16],growth [17],growth [18],growth [19],growth [20] [%]
COc1cc(-c2nc(SC(C)C)n(C(C)C)c(=O)c2C#N)ccc1OCc1ccccc1,81.3%,16.2%,56.8%,42.1%,32.5%,54.8%,33%,22.1%,39.9%,78.4%,77%,93.2%,4.7% (active),103%,67.1%,70.1%,76%,–,–,–
Cc1cc2ncc(-c3cc4ccccc4c(N4CCN(C)CC4)n3)nc2cc1C,73.8%,31.5%,4.16% (active),67.2%,-42.1% (active),30.2%,1.37% (active),-8.83% (active),-39.9% (active),-12.2% (active),67.9%,31.9%,37.6%,87.5%,42.3%,61.9%,40.2%,–,–,–
N/C(=N\C(N)=N\c1nc2ccccc2s1)c1cccc(F)c1,–,76.9% [5 µM],82.8% [5 µM],187% [5 µM],85.9% [5 µM],84% [5 µM],93.9% [5 µM],84.9% [5 µM],48.4% [5 µM],84.4% [5 µM],98.9% [5 µM],102% [5 µM],133% [5 µM],93.9% [5 µM],68.4% [5 µM],93.7% [5 µM],86.3% [5 µM],98% [5 µM],101% [5 µM],–
CCOc1cccc(-c2nc3sccn3c2-c2ccnc(S(C)(=O)=O)n2)c1,–,98.4%,97.1%,119%,87.6%,86.3%,99.6%,101%,68.2%,97.1%,102%,106%,87%,112%,94.2%,102%,103%,108%,–,–
NS(=O)(=O)c1ccc(-n2cc(-c3cccc(NC(=O)c4ccc(N5CCOCC5)c(C(F)(F)F)c4)c3)nn2)cc1,74.1%,43.9%,26.7%,98.6%,43.5%,51.1%,20.3%,11%,4.3% (active),10.2%,42.7%,67.8%,15%,69.9%,40.3%,48.9%,82.4%,–,–,–
COc1cc(-c2nn(C(C)(C)C)cc2-c2ccnc(NCCCNS(=O)(=O)c3ccccc3)n2)ccc1Cl,–,52%,39.4%,66%,77.2%,27%,–,59.6%,56%,56.3%,84.9%,84.3%,57.6%,103%,55.2%,–,71%,89.6%,93.1%,31.2
C=C(C)[C@@H]1CC[C@]2(C(=O)NCCCCCN(CCC#N)CCC#N)CC[C@]3(C)[C@H](CC[C@@H]4[C@@]5(C)CCC(=O)C(C)(C)[C@@H]5CC[C@]43C)[C@@H]12,–,89.3%,71.6%,74.7%,98.7%,61.1%,–,92%,80.4%,79.7%,106%,96.2%,86%,118%,97.6%,103%,108%,106%,111%,48.9
C=CCn1c(SCC(=O)Nc2ccc(C(=O)/C=C/c3ccc(Cl)cc3)cc2)nnc1-c1c[nH]c2ccccc12,–,71.5%,47.8%,103%,77.6%,–,75.3%,66.4%,71.1%,2.66% (active),76.1%,97.3%,66.9%,86.7%,58.1%,91.5%,97.7%,88.7%,84%,91.4
Nc1nc(-c2cccc([N+](=O)[O-])c2)c(N=Nc2ccc([N+](=O)[O-])cc2Cl)s1,6.7% (active),5.24% (active),10.5%,22.7%,7.06% (active),4.29% (active),13%,7.78% (active),5.91% (active),-6.23% (active),7.59% (active),21%,16.3%,-11% (active),30.6%,-4.26% (active),6.4% (active),–,–,–
COc1cc(/C=C2\C(=O)Nc3ccccc32)ccc1OCc1ccc(F)cc1,–,100%,84.7%,130%,102%,–,102%,96.8%,90.1%,107%,102%,107%,103%,114%,101%,115%,102%,107%,117%,89.2
CC(C)(C)c1ccc(-c2nnc(-c3nc4ccccc4nc3Cl)o2)cc1,–,86.2%,79.4%,107%,102%,89.2%,103%,101%,91.3%,65.9%,84.2%,99.1%,82.2%,95.9%,72.5%,-8.86% (active),82.5%,63.8%,–,89.4
Oc1cccc2ccc(-c3nnc(SCc4ccc(O)c5ncccc45)o3)nc12,–,7.07% (active),-6.85% (active),27.9%,7.94% (active),8.28% (active),19.6%,17.4%,26.1%,2.55% (active),–,40.9%,20.5%,12.3%,13.4%,8.45% (active),17.3%,8.17% (active),2.66% (active),35.2
CCOc1ccc(NC2=C(Cl)C(=O)c3nc(C)ccc3C2=O)cc1,–,-57.3% (active),-65% (active),121%,-98.4% (active),–,–,-46.7% (active),-27.4% (active),-19.3% (active),1.03% (active),54.8%,-97.5% (active),79.8%,–,49%,-15.6% (active),-49.8% (active),-97.2% (active),101
O=C(CSc1nnc(-c2ccc(Cl)cc2)n1-c1ccccc1)Nc1cccc(Cl)c1,–,25.4%,12.6%,75.1%,9.9% (active),64.9%,78.3%,85.6%,21.4%,34.5%,62.4%,71.7%,-5.99% (active),126%,–,54.4%,50.4%,101%,82%,95.9
Cc1ccc2c(c1)C13C(=C2Br)CCCN1C(=O)c1ccccc13 (stereo not given),–,92.5%,76.5%,99.9%,95.5%,75.8%,79.7%,–,47.2%,80.4%,99.5%,96.6%,91.8%,96.2%,88.5%,94.3%,–,100%,–,92.4
CCC(NC(c1cc2cccc3ccc4cccc1c4c32)c1nnnn1C(C)(C)C)C1CCCCC1 (stereo not given),92.1%,80.8%,72.1%,80.6%,54.5%,63.1%,58.1%,47.2%,40.9%,28.1%,73.2%,84.6%,46.5%,70.8%,65.2%,84.5%,74.4%,–,–,–
COc1c(N2CC3CCCNC3C2)c(F)cc2c(=O)c(C(=O)N/N=C/c3ccc4c(c3)OCO4)cn(C3CC3)c12 (stereo not given),–,82.9%,64.9%,124%,85.3%,–,31.7%,59.3%,-24.3% (active),60.9%,54%,87.3%,90.5%,99.7%,51%,103%,63.6%,103%,29.4%,105
